{"source": "paper PMC5540273", "about": "(PLoS ONE, 2017);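 note: KINOMEscan kinase panel screen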", "data": [{"tested_on": "CAMK1", "settings": "concentration: 1 μM, replicates: in singlicate; n = 1", "units": {"%Inh": "%"}, "values": [{"smiles": "O=C(Nc1n[nH]c2nc(-c3ccccc3)c(Br)cc12)C1CC1", "note": "[SB-708998]", "%Inh": 4}, {"smiles": "COC(=O)c1c(-c2ccccc2)c2cc(Br)ccc2c(=O)n1Cc1ccc(NC(=O)CCC(=O)O)cc1", "%Inh": 12}, {"smiles": "COc1cc2ncn(-c3cc(OCCCc4ccccc4)c(C(N)=O)s3)c2cc1OC", "note": "[GSK205189]", "%Inh": 14}, {"smiles": "Nc1nc(N)c2nc(-c3ccccc3)[nH]c2n1", "note": "[SKF-12778]", "%Inh": 0}, {"smiles": "COc1ccc(CNC(=O)NC2CCN(c3ccnc(Nc4ccc(F)cc4)n3)C2)cc1", "note": "(stereo not drawn) [GSK1379706]", "%Inh": 5}, {"smiles": "COc1ccc(Nc2nccc(N3CCC(NS(=O)(=O)c4ccc(NC(C)=O)cc4)C3)n2)cc1", "note": "(stereo not drawn) [GSK1379729]", "%Inh": 18}, {"smiles": "CCS(=O)c1ccc(-c2coc3ccc(-c4nnc(C)o4)cc23)cc1", "note": "(stereo not drawn)", "%Inh": 20}, {"smiles": "COc1cc2ncn(-c3cc(OCc4ccncc4)c(C(N)=O)s3)c2cc1OC", "note": "[GSK336313]", "%Inh": 24}, {"smiles": "O=C(Nc1n[nH]c2nc(-c3ccccc3)c(Cl)cc12)C1CC1", "note": "[SB-734909]", "%Inh": 0}, {"smiles": "Cc1nnc(-c2ccc3ncn(-c4ccc(S(C)=O)cc4)c3c2)o1", "note": "(stereo not drawn)", "%Inh": 11}, {"smiles": "Nc1n[nH]c2ncc(-c3ccccc3)cc12", "note": "[SB-517081]", "%Inh": 18}, {"smiles": "COc1cc2ncn(-c3cc(OCc4ccc(S(C)(=O)=O)cc4)c(C(N)=O)s3)c2cc1OC", "note": "[GW869979]", "%Inh": 0}, {"smiles": "Cc1ccc(-c2ccc3c(ccc4sc5c(c43)NC[C@@H](C)N=C5N(C)C)n2)cn1", "%Inh": 0}, {"smiles": "COc1cc(Nc2nccc(N3CCC(NC(=O)C(C)c4ccc(Cl)cc4)C3)n2)cc(OC)c1OC", "note": "(stereo not drawn) [GSK1379757]", "%Inh": 22}, {"smiles": "Cl.NS(=O)(=O)c1cccc(Nc2cc(-c3ccc(F)cc3)n[nH]2)c1", "note": "[GW824645]", "%Inh": 0}, {"smiles": "CCCNC(=O)Nc1ccc(Oc2ncnc3ccn(C)c23)cc1", "%Inh": 13}, {"smiles": "CCC(=O)c1c(-c2ccccc2)c2cc(Cl)ccc2c(=O)n1Cc1ccc(C(=O)O)cc1", "%Inh": 0}, {"smiles": "O=c1cc(N2CCOCC2)nc2n(Cc3ccc(F)c(Cl)c3)ccn12", "note": "[GSK2297099]", "%Inh": 17}, {"smiles": "CCC(=O)c1c(-c2ccccc2)c2cc(Cl)ccc2c(=O)n1Cc1cc(S(C)(=O)=O)n(CC(N)=O)n1", "%Inh": 3}, {"smiles": "FC(F)(F)c1ccc(-c2ncn(CCCN3CCOCC3)c2-c2ccncc2)cc1", "note": "[SB-217780]", "%Inh": 0}, {"smiles": "Cc1nc(N(C)[C@H]2CN(C(=O)CC#N)CC[C@H]2C)c2cc[nH]c2n1", "%Inh": 22}, {"smiles": "Nc1ncnc2c1ncn2-c1cccc2ccccc12", "note": "[SKF-97184]", "%Inh": 20}, {"smiles": "Cc1nnc(-c2ccc(C)c(-c3ccc(C(=O)O)cc3)c2)o1", "note": "[GW608005]", "%Inh": 2}, {"smiles": "COc1cccc(C2=C(Nc3cccc(C(=O)O)c3)C(=O)NC2=O)c1", "note": "[SB-390770]", "%Inh": 3}, {"smiles": "COc1ccc(-c2cc3c(C)nc(N)nc3n([C@H]3CC[C@H](O)CC3)c2=O)cn1", "%Inh": 0}, {"smiles": "Cc1cc(Nc2nc(-c3cccc(C)n3)nc3ccccc23)ccn1", "note": "[GW872411]", "%Inh": 0}, {"smiles": "COc1cc2nccc(Nc3ccc(OCc4ccc(NC(C)=O)cc4)cc3)c2cc1OC.Cl", "note": "[GW440135]", "%Inh": 5}, {"smiles": "O=C(Nc1n[nH]c2cc(-c3ccccc3F)ccc12)C1CC1", "note": "[SB-733371]", "%Inh": 0}, {"smiles": "CN(C)c1cc(-c2ccc3c(N)n[nH]c3c2)nc(N)n1", "note": "[GSK2219329]", "%Inh": 4}, {"smiles": "CCS(=O)(=O)c1ccc(OC)c(Nc2ncc(-c3ccc(F)cc3)o2)c1.Cl", "note": "[GW591947]", "%Inh": 0}, {"smiles": "Nc1nc(-c2ccccc2F)c(-c2ccnc3ccccc23)s1", "note": "[GW560459]", "%Inh": 6}, {"smiles": "Cc1nn2c(=O)cc(N3CCOCC3)nc2n1Cc1cccc(Cl)c1Cl", "note": "[GSK2342769]", "%Inh": 9}, {"smiles": "Fc1cccc(CSc2nnc(-c3ccc4c(c3)CCO4)o2)c1", "%Inh": 6}, {"smiles": "Cc1cccc(-c2cc(-c3c[nH]nc3-c3ccccn3)ccn2)c1", "note": "[GW679395]", "%Inh": 7}, {"smiles": "COc1cc2ncn(-c3cc(OCc4ccncc4Br)c(C(N)=O)s3)c2cc1OC", "note": "[GW854278]", "%Inh": 0}, {"smiles": "CC(C)(C)c1ccc(C(=O)Nc2cn3cc(-c4ccccc4)ccc3n2)cc1", "%Inh": 0}]}]}
